Four compounds from PubChem BioAssay can be followed below.

Calls of active or inactive are those of the source.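 How the source made its calls, unless noted: active means normalized viability below 100% at a tested concentration; inactive means the rest.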

The viability is a read-out of living cells in per cent, often relative to untreated cells.

The nature of test [1]: survival rescue of mitochondrial mutant cells in low glucose, primary screen, MELAS cybrids, Rieske KO mouse fibroblasts, CellTiter-Glo (AID 1508586;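 active means mean z-score across replicates of 1.96 or higher in either the MELAS or the Rieske mutant cell line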;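 further: z relative to plate mean and SD of compound and empty wells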). For orientation: In ATP-based viability assays light output follows the ATP content of the culture.
The nature of test [2]: viability rescue of complex I mutant cybrids, primary screen, cell-based, galactose medium, ATP luminescence (AID 1645843;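 active means z-score of at least 1.8 in each of two replicates, scored against plate mean and spread of sample wells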;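 further: positive z means more ATP and so rescue of galactose-driven cybrid death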). Particulars: complex I mutant cybrid cells, 72 h, stronger effect = higher value.
Test [3] has as its target NAD(+) hydrolase SARM1 (Homo sapiens) (UniProt Q6SZW1). Nature of the test: SARM1 TIR NADase inhibitors, cell lysate, NAD-Glo luminescence (AID 1508614;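 active means compound whose remaining NAD level is above about 45 nM, limit read from the data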). Particulars: SAM-TIR HEK293T lysate NADase, at 1 µM, stronger effect = higher value.
Test [4] is described as follows: ovarian cancer cell viability with rucaparib, profiling panel, oncology-focused library, rucaparib conditional (AID 1508598). The settings on record: patient-derived ovarian cancer cells, CellTiter-Glo viability, 144 h, stronger effect = lower value.
The mark [5] stands for this setting: at 0.000305 µM, OCI-C5x cells, with rucaparib 10 µM, 100% = cells with rucaparib alone.
Where [6] appears, read: at 0.000305 µM, OCI-C5x cells, without rucaparib.
Where [7] appears, read: at 0.000305 µM, OCI-P5x cells, with rucaparib 20 µM, 100% = cells with rucaparib alone.
Where [8] appears, read: at 0.000305 µM, OCI-P5x cells, without rucaparib.
Setting [9] is: at 0.00122 µM, OCI-C5x cells, with rucaparib 10 µM, 100% = cells with rucaparib alone.
Setting [10] is: at 0.00122 µM, OCI-C5x cells, without rucaparib.
[11] abbreviates: at 0.00122 µM, OCI-P5x cells, with rucaparib 20 µM, 100% = cells with rucaparib alone.
[12] abbreviates: at 0.00122 µM, OCI-P5x cells, without rucaparib.
Setting [13] is: at 0.00488 µM, OCI-C5x cells, with rucaparib 10 µM, 100% = cells with rucaparib alone.
[14] abbreviates: at 0.00488 µM, OCI-C5x cells, without rucaparib.
Where [15] appears, read: at 0.00488 µM, OCI-P5x cells, with rucaparib 20 µM, 100% = cells with rucaparib alone.
Setting [16] is: at 0.00488 µM, OCI-P5x cells, without rucaparib.
Setting [17] is: at 0.0195 µM, OCI-C5x cells, with rucaparib 10 µM, 100% = cells with rucaparib alone.
Setting [18] is: at 0.0195 µM, OCI-C5x cells, without rucaparib.
[19] abbreviates: at 0.0195 µM, OCI-P5x cells, with rucaparib 20 µM, 100% = cells with rucaparib alone.
The mark [20] stands for this setting: at 0.0195 µM, OCI-P5x cells, without rucaparib.
Where [21] appears, read: at 0.0781 µM, OCI-C5x cells, with rucaparib 10 µM, 100% = cells with rucaparib alone.
Where [22] appears, read: at 0.0781 µM, OCI-C5x cells, without rucaparib.
[23] abbreviates: at 0.0781 µM, OCI-P5x cells, with rucaparib 20 µM, 100% = cells with rucaparib alone.
[24] abbreviates: at 0.0781 µM, OCI-P5x cells, without rucaparib.
Where [25] appears, read: at 0.313 µM, OCI-C5x cells, with rucaparib 10 µM, 100% = cells with rucaparib alone.
The mark [26] stands for this setting: at 0.313 µM, OCI-C5x cells, without rucaparib.
[27] abbreviates: at 0.313 µM, OCI-P5x cells, with rucaparib 20 µM, 100% = cells with rucaparib alone.
Where [28] appears, read: at 0.313 µM, OCI-P5x cells, without rucaparib.
Where [29] appears, read: at 1.25 µM, OCI-C5x cells, with rucaparib 10 µM, 100% = cells with rucaparib alone.
Setting [30] is: at 1.25 µM, OCI-C5x cells, without rucaparib.
The mark [31] stands for this setting: at 1.25 µM, OCI-P5x cells, with rucaparib 20 µM, 100% = cells with rucaparib alone.
Where [32] appears, read: at 1.25 µM, OCI-P5x cells, without rucaparib.
Setting [33] is: at 5 µM, OCI-C5x cells, with rucaparib 10 µM, 100% = cells with rucaparib alone.
Setting [34] is: at 5 µM, OCI-C5x cells, without rucaparib.

NAD(+) hydrolase SARM1 (Homo sapiens), sequence (Q6SZW1 whole entry, looked up): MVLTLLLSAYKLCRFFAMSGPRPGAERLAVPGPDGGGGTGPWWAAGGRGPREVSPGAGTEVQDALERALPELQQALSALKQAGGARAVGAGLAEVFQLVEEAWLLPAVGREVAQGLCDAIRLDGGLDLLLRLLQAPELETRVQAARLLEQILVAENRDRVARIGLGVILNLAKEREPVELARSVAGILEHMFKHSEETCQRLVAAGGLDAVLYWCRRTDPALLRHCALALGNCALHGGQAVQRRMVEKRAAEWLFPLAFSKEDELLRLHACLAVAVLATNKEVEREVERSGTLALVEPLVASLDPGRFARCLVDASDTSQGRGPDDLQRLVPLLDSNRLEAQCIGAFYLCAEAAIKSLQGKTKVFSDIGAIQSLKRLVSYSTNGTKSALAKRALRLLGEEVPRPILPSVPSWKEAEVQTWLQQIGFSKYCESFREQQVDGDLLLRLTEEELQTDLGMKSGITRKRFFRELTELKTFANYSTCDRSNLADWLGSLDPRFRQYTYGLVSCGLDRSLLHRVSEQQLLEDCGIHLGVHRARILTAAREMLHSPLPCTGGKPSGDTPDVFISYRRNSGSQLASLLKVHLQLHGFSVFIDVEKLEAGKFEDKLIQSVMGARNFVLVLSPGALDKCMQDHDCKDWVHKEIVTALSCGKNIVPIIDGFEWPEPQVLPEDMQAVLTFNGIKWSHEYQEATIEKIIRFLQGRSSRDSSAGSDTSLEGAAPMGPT

As to `Cc1ccnn1CCC(=O)N1CC(=O)N(CC(C)C)CC(OCc2ccccn2)C1` (stereo unspecified), the z-score was -0.157 (inactive) in test [1] (MELAS cybrid survival, CellTiter-Glo 48 h, stronger effect = higher value); -0.668 in test [1] (Rieske KO mouse fibroblast survival, CellTiter-Glo 72 h); 0.98 (inactive) in test [2].
Consider `C=C(C)[C@H]1CC=C(C)CC1`, for which the remaining NAD in test [3] is 10 nM (inactive).
With `C[C@]12CCC(=O)C=C1CC[C@@H]1[C@H]2[C@H](O)C[C@@]2(C)[C@H]1CC[C@@]2(O)C(=O)CO`, the viability is 107% (inactive) in test [4] (setting [5]); 119% (inactive) in test [4] (setting [6]); 105% (inactive) in test [4] (setting [7]); 115% (inactive) in test [4] (setting [8]); 109% (inactive) in test [4] (setting [9]); 116% (inactive) in test [4] (setting [10]). For the same compound, the viability in test [4] (setting [11]) was 98.6% (active); in test [4] (setting [12]), 109% (inactive); in test [4] (setting [13]), 114% (inactive); in test [4] (setting [14]), 121% (inactive); in test [4] (setting [15]) it was 102% (inactive); in test [4] (setting [16]) it was 117% (inactive). Also, the viability was 110% (inactive) in test [4] (setting [17]); 128% (inactive) in test [4] (setting [18]); 109% (inactive) in test [4] (setting [19]); 112% (inactive) in test [4] (setting [20]); 112% (inactive) in test [4] (setting [21]); 132% (inactive) in test [4] (setting [22]). Besides, the viability is 103% (inactive) in test [4] (setting [23]); 115% (inactive) in test [4] (setting [24]); 103% (inactive) in test [4] (setting [25]); 119% (inactive) in test [4] (setting [26]); 104% (inactive) in test [4] (setting [27]); 114% (inactive) in test [4] (setting [28]). Moreover, the viability in test [4] (setting [29]) was 111% (inactive); in test [4] (setting [30]), 118% (inactive); in test [4] (setting [31]), 103% (inactive); in test [4] (setting [32]) it was 114% (inactive); in test [4] (setting [33]), 125% (inactive); in test [4] (setting [34]), 120% (inactive). The viability in test [4] (at 5 µM, OCI-P5x cells, with rucaparib 20 µM, 100% = cells with rucaparib alone) is 103% (inactive); in test [4] (at 5 µM, OCI-P5x cells, without rucaparib), 99.3% (active).
For `CC1(C)C=C(CN2C/C(=C/c3ccc(F)cc3)C(=O)/C(=C/c3ccc(F)cc3)C2)C(C)(C)N1O`, the viability in test [4] (setting [5]) was 136% (inactive); in test [4] (setting [6]) it was 110% (inactive); in test [4] (setting [7]), 90.6% (active); in test [4] (setting [8]) it was 90.1% (active); in test [4] (setting [9]), 117% (inactive); in test [4] (setting [10]) it was 106% (inactive). For the same compound, the viability in test [4] (setting [11]) was 80% (active); in test [4] (setting [12]) it was 81.9% (active); in test [4] (setting [13]), 131% (inactive); in test [4] (setting [14]), 112% (inactive); in test [4] (setting [15]), 74.5% (active); in test [4] (setting [16]), 83.8% (active). Moreover, the viability is 127% (inactive) in test [4] (setting [17]); 112% (inactive) in test [4] (setting [18]); 71% (active) in test [4] (setting [19]); 81.9% (active) in test [4] (setting [20]); 124% (inactive) in test [4] (setting [21]); 117% (inactive) in test [4] (setting [22]). Also, the viability in test [4] (setting [23]) was 102% (inactive); in test [4] (setting [24]), 106% (inactive); in test [4] (setting [25]) it was 125% (inactive); in test [4] (setting [26]) it was 109% (inactive); in test [4] (setting [27]), 96.7% (active); in test [4] (setting [28]), 103% (inactive). Also, the viability was 127% (inactive) in test [4] (setting [29]); 118% (inactive) in test [4] (setting [30]); 102% (inactive) in test [4] (setting [31]); 105% (inactive) in test [4] (setting [32]); 124% (inactive) in test [4] (setting [33]); 115% (inactive) in test [4] (setting [34]).
